# Measurements: the supplement of paper PMC8728848
# Only a selection was taken, and the strongest signals are over-represented in it overall.
# B1: DC-ASGPR L+GEE (Homo sapiens) (protein)
# chain: MTRTYENFQYLENKVKVQGFKNGPLPLQSLLQRLRSGPCHLLLSLGLGLLLLVIICVVGFQNSKFQRDLVTLRTDFSNFTSNTVAEIQALTSQGSSLEETIASLKAEVEGFKQERQAGVSELQEHTTQKAHLGHCPHCPSVCVPVHSEMLLRVQQLVQDLKKLTCQVATLNNNGEEASTEGTCCPVNWVEHQDSCYWFSHSGMSWAEAEKYCQLKNAHLVVINSREEQNFVQKYLGSAYTWMGLSDPEGAWKWVDGTDYATGFQNWKPGQPDDWQGHGLGGGEDCAHFHPDGRWNDDVCQRPYHWVCEAGLGQTSQESH
# Tests used:
# Assay in all cases: glycan array binding signal (z-score within array); higher = stronger binding
# Conditions in all cases: glycan notation: IUPAC condensed, linker removed
# [1] = target: Fuc(a1-2)Gal(b1-3)GlcNAc(b1-2)Man(a1-3)[Fuc(a1-2)Gal(b1-3)GlcNAc(b1-2)Man(a1-6)]Man(b1-4)GlcNAc(b1-4)[Fuc(a1-6)]GlcNAc
# Procedure, shortened: (§1)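 Glycan array binding is given as a within-array Z-score, which can be read as non-binding when negative. The arrays, 3228 of them, came from the Consortium for Functional Glycomics database and were retained only where the protein sequence was available. Z-scores were averaged across arrays of the same protein sequence at different concentrations or buffers and across linkers.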
# [2] = target: Fuc(a1-2)Gal(b1-4)GlcNAc(b1-3)Gal(b1-4)GlcNAc(b1-2)Man(a1-3)[Fuc(a1-2)Gal(b1-4)GlcNAc(b1-3)Gal(b1-4)GlcNAc(b1-2)Man(a1-6)]Man(b1-4)GlcNAc(b1-4)GlcNAc
# Procedure, shortened: as §1
# [3] = target: Fuc(a1-2)[Gal(a1-3)]Gal(b1-3)GlcNAc(b1-6)GalNAc
# Procedure, shortened: as §1
# [4] = target: Fuc(a1-2)[Gal(a1-3)]Gal(b1-4)GlcNAc(b1-6)GalNAc
# Procedure, shortened: as §1
# [5] = target: Fuc(a1-2)[GalNAc(a1-3)]Gal(b1-4)GlcNAc(b1-2)Man
# Procedure, shortened: as §1
# [6] = target: Fuc(a1-2)[GalNAc(a1-3)]Gal(b1-4)GlcNAc(b1-6)GalNAc
# Procedure, shortened: as §1
# [7] = target: Fuc(a1-2)[GalNAc(b1-3)]Gal
# Procedure, shortened: as §1
# [8] = target: Gal(a1-3)Gal
# Procedure, shortened: as §1
# [9] = target: Gal(a1-3)Gal(b1-4)GlcNAc(b1-6)GalNAc
# Procedure, shortened: as §1
# [10] = target: Gal(a1-3)Gal(b1-4)[Fuc(a1-3)]GlcNAc(b1-2)Man(a1-3)[Gal(a1-3)Gal(b1-4)[Fuc(a1-3)]GlcNAc(b1-2)Man(a1-6)]Man(b1-4)GlcNAc(b1-4)GlcNAc
# Procedure, shortened: as §1
# [11] = target: Gal(a1-3)GalNAc
# Procedure, shortened: as §1
# [12] = target: Gal(a1-3)[Gal(a1-4)]Gal(b1-4)GlcNAc
# Procedure, shortened: as §1
# [13] = target: Gal(a1-4)Gal(b1-4)Glc
# Procedure, shortened: as §1
# [14] = target: Gal(b1-3)GlcNAc(b1-2)Man(a1-3)[Gal(b1-3)GlcNAc(b1-2)Man(a1-6)]Man(b1-4)GlcNAc(b1-4)[Fuc(a1-6)]GlcNAc
# Procedure, shortened: as §1
# [15] = target: Gal(b1-3)GlcNAc(b1-6)Gal(b1-4)GlcNAc
# Procedure, shortened: as §1
# [16] = target: Gal(b1-3)GlcNAc(b1-6)GalNAc
# Procedure, shortened: as §1
# [17] = target: Gal(b1-3)[Fuc(a1-4)]GlcNAc(b1-3)Gal(b1-3)[Fuc(a1-4)]GlcNAc
# Procedure, shortened: as §1
# [18] = target: Gal(b1-3)[Neu5Ac(a2-6)]GlcNAc(b1-4)Gal(b1-4)Glc
# Procedure, shortened: as §1
# [19] = target: Gal(b1-4)GlcNAc(b1-2)Man(a1-3)[Gal(b1-4)GlcNAc(b1-2)Man(a1-6)][Gal(b1-4)GlcNAc(b1-4)]Man(b1-4)GlcNAc(b1-4)[Fuc(a1-6)]GlcNAc
# Procedure, shortened: as §1
# [20] = target: Gal(b1-4)GlcNAc(b1-3)Gal(b1-4)GlcNAc(b1-2)[Gal(b1-4)GlcNAc(b1-3)Gal(b1-4)GlcNAc(b1-6)]Man(a1-6)[Gal(b1-4)GlcNAc(b1-3)Gal(b1-4)GlcNAc(b1-2)Man(a1-3)]Man(b1-4)GlcNAc(b1-4)[Fuc(a1-6)]GlcNAc
# Procedure, shortened: as §1
# [21] = target: Gal(b1-4)GlcNAc(b1-3)Gal(b1-4)GlcNAc(b1-3)Gal(b1-4)GlcNAc(b1-2)[Gal(b1-4)GlcNAc(b1-3)Gal(b1-4)GlcNAc(b1-3)Gal(b1-4)GlcNAc(b1-6)]Man(a1-6)[Gal(b1-4)GlcNAc(b1-3)Gal(b1-4)GlcNAc(b1-3)Gal(b1-4)GlcNAc(b1-2)Man(a1-3)]Man(b1-4)GlcNAc(b1-4)[Fuc(a1-6)]GlcNAc
# Procedure, shortened: as §1
# [22] = target: Gal(b1-4)GlcNAc(b1-3)Gal(b1-4)GlcNAc(b1-3)Gal(b1-4)GlcNAc(b1-3)Gal(b1-4)GlcNAc(b1-2)[Gal(b1-4)GlcNAc(b1-3)Gal(b1-4)GlcNAc(b1-3)Gal(b1-4)GlcNAc(b1-3)Gal(b1-4)GlcNAc(b1-6)]Man(a1-6)[Gal(b1-4)GlcNAc(b1-3)Gal(b1-4)GlcNAc(b1-3)Gal(b1-4)GlcNAc(b1-3)Gal(b1-4)GlcNAc(b1-2)Man(a1-3)]Man(b1-4)GlcNAc(b1-4)[Fuc(a1-6)]GlcNAc
# Procedure, shortened: as §1
# [23] = target: Gal(b1-4)GlcNAc(b1-3)Gal(b1-4)GlcNAc(b1-3)Gal(b1-4)GlcNAc(b1-3)Gal(b1-4)GlcNAc(b1-3)Gal(b1-4)GlcNAc(b1-3)Gal(b1-4)GlcNAc(b1-2)Man(a1-3)[Gal(b1-4)GlcNAc(b1-3)Gal(b1-4)GlcNAc(b1-3)Gal(b1-4)GlcNAc(b1-3)Gal(b1-4)GlcNAc(b1-3)Gal(b1-4)GlcNAc(b1-3)Gal(b1-4)GlcNAc(b1-2)Man(a1-6)]Man(b1-4)GlcNAc(b1-4)GlcNAc
# Procedure, shortened: as §1
# [24] = target: Gal(b1-4)GlcNAc(b1-6)[Gal(b1-4)GlcNAc(b1-3)]GalNAc
# Procedure, shortened: as §1
# [25] = target: Gal3S(b1-3)GalNAc
# Procedure, shortened: as §1
# [26] = target: Gal3S(b1-4)[Fuc(a1-3)]GlcNAc6S
# Procedure, shortened: as §1
# [27] = target: GalNAc(b1-3)Gal
# Procedure, shortened: as §1
binder,measurement,setting,value
B1,glycan array binding signal (z-score),[1],-0.314
same,glycan array binding signal (z-score),[2],0.538
same,glycan array binding signal (z-score),[3],2.67
same,glycan array binding signal (z-score),[4],-0.492
same,glycan array binding signal (z-score),[5],0.54
same,glycan array binding signal (z-score),[6],3.41
same,glycan array binding signal (z-score),[7],3.61
same,glycan array binding signal (z-score),[8],0.243
same,glycan array binding signal (z-score),[9],3.21
same,glycan array binding signal (z-score),[10],0.091
same,glycan array binding signal (z-score),[11],-0.254
same,glycan array binding signal (z-score),[12],-0.371
same,glycan array binding signal (z-score),[13],-0.702
same,glycan array binding signal (z-score),[14],-0.527
same,glycan array binding signal (z-score),[15],-0.073
same,glycan array binding signal (z-score),[16],3.3
same,glycan array binding signal (z-score),[17],-0.093
same,glycan array binding signal (z-score),[18],-0.382
same,glycan array binding signal (z-score),[19],-0.406
same,glycan array binding signal (z-score),[20],-0.323
same,glycan array binding signal (z-score),[21],0.024
same,glycan array binding signal (z-score),[22],2.52
same,glycan array binding signal (z-score),[23],0.991
same,glycan array binding signal (z-score),[24],-0.432
same,glycan array binding signal (z-score),[25],0.442
same,glycan array binding signal (z-score),[26],0.135
same,glycan array binding signal (z-score),[27],3.04
